The source of these data is PubChem BioAssay (EPA / NIEHS).

Active and inactive are the calls of the source. How the source made its calls: active means hit-call score of the fitted dose curve at least 0.9, where 1 is the maximum; inactive means score below 0.9.

This assay in a line: ATG_NFI_CIS: Attagene CIS-FACTORIAL HepG2 Assay for human Nuclear Factor I (NFI) (AID 2282989). The conditions noted are these: HepG2 cis-regulatory reporter, NFI response element transcription; actives raise or lower the signal. Here is the method: ATG_CIS is a cell-based, multiplexed-readout assay that uses HepG2, a human liver cell line, with measurements taken at 24 hours after chemical dosing in a 24-well plate.ATG_NFI_CIS is one of 52 assay component(s) measured or calculated from the ATG_CIS assay. It is designed to make measurements of mRNA induction, a form of inducible reporter, as detected with fluorescence intensity signals by Reverse transcription polymerase chain reaction (RT-PCR) and Capillary electrophoresis technology.Data from the assay component ATG_NFI_CIS was analyzed into 1 assay endpoint. This assay endpoint, ATG_NFI_CIS, was analyzed with bidirectional fitting relative to DMSO as the negative control and baseline of activity. Using a type of inducible reporter, measures of mRNA for gain or loss-of-signal activity can be used to understand the reporter gene at the transcription factor-level as they relate to the gene NFIA. Furthermore, this assay endpoint can be referred to as a primary readout, because this assay has produced multiple assay endpoints where this one serves a reporter gene function. To generalize the intended target to other relatable targets, this assay endpoint is annotated to the dna binding intended target family, where the subfamily is nuclear factor I.
Human liver HepG2 cells are transiently transfected with multiple reporter transcription units (MRTUs) in 6-well plates using FuGene 6 reagent (Roche; 3 ml FuGene/1 mg DNA). The MRTU constructs are regulated by a cis-regulating element (promoter). […] A major difference between the CIS and TRANS system is that in CIS activities of endogenous TFs are measured, whereas the TRANS assay evaluates changes in activities of exogenous, chimeric NR-Gal4 proteins. […] At the end of 24 hour incubation, total RNA was isolated using TriZol reagent (Invitrogen). The isolated RNA is then reverse-transcribed using oligo(dT) primer and Mo-MLV reverse transcriptase (Invitrogen) with DNAse I (Ambion) treatment for 30 min. The one-tenth of the produced cDNA was amplified by PCR using Taq DNA polymerase (Invitrogen) and two reporter sequence-specific primers. The PCR products were fluorescently labeled by primer extension with 6-arboxyfluorescein (6-FAM) 5'-labeled reporter sequence-specific primer (2 min at 95 C, 20 s at 68 C and 10 min at 72 C) and these products were digested with 5U of HpaI (New England Biolabs) for 2h at 37 C. The fragments were purified using Qiaquick PCR columns (Qiagen), analyzed on an ABI 3130xL genetic analyzer (Applied Biosystems) with peak positions identified by using a set of X-rhodamine (ROX)-labeled MapMarker1000 molecular weight standards (BioVentures). The raw capillary electrophoresis data was processed using Attagraph software (Attagene).
Regarding `NCC(F)(F)C(F)(F)C(F)(F)C(F)(F)C(F)(F)C(F)(F)C(F)(F)C(F)(F)F`, the compound was classed as inactive.

Consider `Cc1cc(C)c(O)c(C(C)(C)C)c1`, for which the compound was called inactive.

As for `CC(C)(C)c1cc(CCC(=O)OCC(COC(=O)CCc2cc(C(C)(C)C)c(O)c(C(C)(C)C)c2)(COC(=O)CCc2cc(C(C)(C)C)c(O)c(C(C)(C)C)c2)COC(=O)CCc2cc(C(C)(C)C)c(O)c(C(C)(C)C)c2)cc(C(C)(C)C)c1O`, the result was inactive.

In the case of `CC(C)OC(=O)COc1ccc(Cl)cc1Cl`, the compound was classed as inactive.

For the compound `CC(C)OC=O`, the call was inactive.

As for `O=C1C=CC(=O)N1c1ccc(Cc2ccc(N3C(=O)C=CC3=O)cc2)cc1`, the compound was classed as inactive.

Take `CCC(=O)OC(C)c1ccccc1` (stereo not given): the compound was classed as inactive.

For the compound `Cc1cccc(C)n1`, the call was inactive.

Take `C#CC(O)CCC` (stereo not given): the call was inactive.

As for `O=C(O)C(F)(F)C(F)(F)C(F)(F)C(F)(F)C(F)(F)C(F)(F)C(F)F`, the result was inactive.

As for `Oc1ccc2c(c1)CCC2`, the compound was called inactive.

In the case of `NC(=O)C(F)(F)C(F)(F)C(F)(F)C(F)F`, the result was inactive.

`O=C=Nc1cccc2c(N=C=O)cccc12`: the result was inactive.

For the compound `Cc1cnccn1`, the outcome was inactive.

As to `Nc1cccnc1N`, the compound was called inactive.

As to `CCCCOC(=O)C(C)O` (stereo not given), the compound was classed as inactive.

Regarding `CCOC(=O)CCC(C)=O`, the compound was classed as inactive.

`CN1CN(C)CN(C)C1`: the call was inactive.

In the case of `O=S(=O)(Cl)C(F)(F)C(F)(F)C(F)(F)C(F)(F)C(F)(F)C(F)(F)C(F)(F)C(F)(F)F`, the call was inactive.

In the case of `CCCCCCCCCc1ccc(OCCO)cc1`, the outcome was inactive.

On to `O=C(Cl)c1ccc(Cl)cc1Cl`, for which the call was inactive.

For `O=c1cccc[nH]1`, the compound was classed as inactive.

In the case of `O=C(c1ccccc1)c1ccc(Cl)cc1`, the outcome was inactive.

With `CC(C)(C)C(=O)C1C(=O)c2ccccc2C1=O`, the compound was classed as inactive.

For `Cc1cc(O)c(C(C)(C)C)cc1C(C)(C)C`, the compound was classed as inactive.

Turning to `CCOCOCC`, the call was inactive.

For `CCC(C)CO` (stereo not given), the outcome was inactive.

As to `OCC(F)(F)C(F)(F)C(F)(F)CO`, the result was inactive.

Take `O=C=NCc1cccc(CN=C=O)c1`: the result was inactive.

In the case of `NC(=O)C(F)(F)C(F)(F)C(F)(F)C(F)(F)C(F)(F)C(F)(F)C(F)(F)F`, the call was inactive.

`OCCCc1cccnc1`: the compound was called inactive.

With `Cc1ccc2c(c1)OCC(=O)CO2`, the compound was called inactive.

In the case of `CC(C)=CCCC(C)O` (stereo not given), the call was inactive.

For the compound `OCCCC(F)(F)C(F)(F)C(F)(F)C(F)(F)C(F)(F)C(F)(F)C(F)(F)C(F)(F)F`, the call was inactive.

Take `OCCCCC(F)(F)C(F)(F)C(F)(F)C(F)(F)F`: the outcome was inactive.

With `COC(=O)c1ccc(C=O)cc1`, the call was inactive.

Take `CC(C)CCCC(C)CCO` (stereo not given): the call was inactive.

On to `O=S(=O)(O)CCC(F)(F)C(F)(F)C(F)(F)C(F)(F)F`, for which the compound was called inactive.

In the case of `NC(=O)C(F)(F)C(F)(F)C(F)(F)C(F)(F)C(N)=O`, the compound was called inactive.

Regarding `CN(C(=O)C(F)(F)C(F)(F)C(F)(F)F)[Si](C)(C)C`, the compound was called inactive.
